# Results reported in the supplement of paper PMC10338343.
# ± gives the standard deviation.
# System: MILI (PIWIL2) piRISC loaded with L1MC piRNA (26 nt)
# Test: pre-steady-state target cleavage rate (min^-1); guide: L1MC piRNA 5'p-UAACUAAAUACUAUGCAAGCUGUAGG; MIWI and MILI are mouse PIWI proteins and EfPiwi is from a freshwater sponge; tags in brackets are library labels; higher = faster piRNA-guided slicing of the target
# Conditions: auxiliary factor: 500 nM mouse GTSF1
# Summary of the method: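 In this Cleave-'n-Seq assay, uncleaved targets were sequenced and normalised to depth and to weakly complementary targets. They came from a transcribed, DNA-blocked target RNA library […] mixed with 1 nM active affinity-purified piRISC carrying one synthetic guide, with or without 500 nM GTSF1 partner protein, in HEPES–potassium acetate buffer at 33 °C for 0–8 or 0–960 min. After three trials were pooled and k3 was capped at 0.0001 min^-1, the pre-steady-state cleavage rate was obtained from a burst-and-steady-state fit.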
# 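Note: 1 nM active piRISC with 0.1 nM target library at 33 °C single turnover.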
row,Sequence,pre-steady-state target cleavage rate
1,UCCUGGAACAGCUUGCAAUGUAUUUAGUUA,0.0726 ± 0.0083
2,UCCUGGAAACAGCUUGCAUAGUAUUUAGUUA,0.347 ± 0.019
3,UCCUGCUACAGCUUGGUUAGUAUUUAGUAA,0.148 ± 0.021
4,UCCUGGAUGUGCAAGCAUAGUAUUUAGUUA,0.055 ± 0.012
5,UCCUCCUACAGCUUGCAUAGUUAUUUAGUUA,0.0152 ± 0.0067
6,UCCUCCUACAGCAACCAUAGUAUUUAGUUA,0.21 ± 0.022
7,UCCUGGAACAGCUGCAUAGUAUUUAGUUA,0.279 ± 0.021
8,UCCUGGAUCAGCUUGCAUAGAAUUUAGUUA,0.0368 ± 0.0086
9,UCCUGGAUGAGCUUGCAUUGUAUUUAGUUA,0.139 ± 0.013
10,UCCUGGUACACUUGCAUAGUAUUUAGUUA,0.188 ± 0.024
11,UCCUGCUACAGGUUGCAUAGUAUAUAGUUA,0.305 ± 0.036
12,UCCUGGAUGUGCUUGCAUAGUAUUUAAGUUA,0.158 ± 0.018
13,UCCUGGAUCAGCUGGCAUAGUAUUUAGUUA,0.253 ± 0.023
14,UCCUGGAUGUACUUGCAUAGUAUUUAGUUA,0.0966 ± 0.016
15,UCCUGGUACAGCUUGCAUAGUAUUUUCUAA,0.0489 ± 0.017
16,UCCUGGAUGUGGUAGCAUAGUAUUUAGUUA,0.0258 ± 0.011
17,UCCUGGAACAGCAUUGCAUAGUAUUUAGUUA,0.233 ± 0.024
18,UCCUGGAUGUGCUUGCAUCGUAUUUAGUUA,0.0778 ± 0.017
19,UCCUGGAUCAGGUUGCAUUGUAUUUAGUUA,0.115 ± 0.0091
20,UCCUCCUACUCCUUGCAUAGUAUUUAGUAA,0.147 ± 0.017

row,Sequence,pre-steady-state target cleavage rate
1,UCCUGCUACAGCUUGCAAAGUAUUUUGUUA,0.139 ± 0.026
2,UCCUGCUACAGCUUGCAUAGUAUUCUAGUUA,0.26 ± 0.038
3,UCCUGCUAGAGGUUGCAUAGUAUUUAGUUA,0.2 ± 0.011
4,UCCUGCAAGAGCUUGCAUAGUAUUUAGUUA,0.292 ± 0.025
5,UCCUGGAUGAAGCUUGCAUAGUAUUUAGUUA,0.224 ± 0.02
6,UCCUGCUACAGCUUGGAUAGUAUUUUGUUA,0.109 ± 0.019
7,UCCUGGAUGAGCAUUGCAUAGUAUUUAGUUA,0.212 ± 0.022
8,UCCUGGUACAGCUCGCAUAGUAUUUAGUUA,0.262 ± 0.023
9,UCCUGCUACAGCUUGCAAAGUAUUUAGUAA,0.121 ± 0.021
10,UCCUGCAACUGCUUGCAUAGUAUUUAGUUA,0.322 ± 0.025
11,UCCUGGAACAGCUUGCAUAGUAAAUAGUUA,0.153 ± 0.021
12,UCCUGCUACAGCUUGCAUAAUAUUUAGUUA,0.363 ± 0.034
13,UCCUGGUACAGCAUGCAUACUAUUUAGUUA,0.139 ± 0.031
14,UCCUGGAACAGCUUGCAUAGUAUUUAGUUA [g2:g23:cont:t1A],0.297 ± 0.019
15,UCCUCCUACAGCUUGCAUAGUCUUUAGUUA,0.198 ± 0.023
16,UCCUCCUACAGCUUGGAUAGUAUUUAGUUA,0.294 ± 0.017
17,UCCUCGAUCAGCUUGCAUAGUAUUUAGUUA,0.316 ± 0.017
18,UCCUCCUACAGCUUGCUUUGUAUUUAGUUA,0.18 ± 0.017
19,UCCUGGAUCAGCAUGCAUUGUAUUUAGUUA,0.15 ± 0.014
20,UCCUGGAACAGCUUGCAAGUAUUUAGUUA,0.141 ± 0.013

# Same assay, conditions: auxiliary factor: none (no GTSF1)
row,Sequence,pre-steady-state target cleavage rate
1,UCCUGGAACAGCUUGCAAUGUAUUUAGUUA,0.00437 ± 0.002
2,UCCUGGAAACAGCUUGCAUAGUAUUUAGUUA,0.0105 ± 0.0038
3,UCCUGCUACAGCUUGGUUAGUAUUUAGUAA,0.00357 ± 0.0022
4,UCCUGGAUGUGCAAGCAUAGUAUUUAGUUA,0.00481 ± 0.0026
5,UCCUCCUACAGCUUGCAUAGUUAUUUAGUUA,0.00383 ± 0.0024
6,UCCUCCUACAGCAACCAUAGUAUUUAGUUA,0.00404 ± 0.002
7,UCCUGGAACAGCUGCAUAGUAUUUAGUUA,0.0069 ± 0.0026
8,UCCUGGAUCAGCUUGCAUAGAAUUUAGUUA,0.00356 ± 0.002
9,UCCUGGAUGAGCUUGCAUUGUAUUUAGUUA,0.00846 ± 0.0023
10,UCCUGGUACACUUGCAUAGUAUUUAGUUA,0.00665 ± 0.0026
11,UCCUGCUACAGGUUGCAUAGUAUAUAGUUA,0.00597 ± 0.0027
12,UCCUGGAUGUGCUUGCAUAGUAUUUAAGUUA,0.00961 ± 0.0032
13,UCCUGGAUCAGCUGGCAUAGUAUUUAGUUA,0.00736 ± 0.0024
14,UCCUGGAUGUACUUGCAUAGUAUUUAGUUA,0.0107 ± 0.0025
15,UCCUGGUACAGCUUGCAUAGUAUUUUCUAA,0.00383 ± 0.0034
16,UCCUGGAUGUGGUAGCAUAGUAUUUAGUUA,0.00767 ± 0.0031
17,UCCUGGAACAGCAUUGCAUAGUAUUUAGUUA,0.00862 ± 0.0022
18,UCCUGGAUGUGCUUGCAUCGUAUUUAGUUA,0.0103 ± 0.0028
19,UCCUGGAUCAGGUUGCAUUGUAUUUAGUUA,0.00671 ± 0.0024
20,UCCUCCUACUCCUUGCAUAGUAUUUAGUAA,0.00285 ± 0.0024

row,Sequence,pre-steady-state target cleavage rate
1,UCCUGCUACAGCUUGCAAAGUAUUUUGUUA,0.00325 ± 0.0025
2,UCCUGCUACAGCUUGCAUAGUAUUCUAGUUA,0.00709 ± 0.0024
3,UCCUGCUAGAGGUUGCAUAGUAUUUAGUUA,0.0085 ± 0.0026
4,UCCUGCAAGAGCUUGCAUAGUAUUUAGUUA,0.00624 ± 0.0028
5,UCCUGGAUGAAGCUUGCAUAGUAUUUAGUUA,0.0106 ± 0.0031
6,UCCUGCUACAGCUUGGAUAGUAUUUUGUUA,0.00311 ± 0.003
7,UCCUGGAUGAGCAUUGCAUAGUAUUUAGUUA,0.0105 ± 0.0025
8,UCCUGGUACAGCUCGCAUAGUAUUUAGUUA,0.0138 ± 0.0045
9,UCCUGCUACAGCUUGCAAAGUAUUUAGUAA,0.00272 ± 0.0025
10,UCCUGCAACUGCUUGCAUAGUAUUUAGUUA,0.00581 ± 0.0026
11,UCCUGGAACAGCUUGCAUAGUAAAUAGUUA,0.0034 ± 0.0027
12,UCCUGCUACAGCUUGCAUAAUAUUUAGUUA,0.00537 ± 0.0019
13,UCCUGGUACAGCAUGCAUACUAUUUAGUUA,0.00694 ± 0.003
14,UCCUGGAACAGCUUGCAUAGUAUUUAGUUA [g2:g23:cont:t1A],0.0103 ± 0.0024
15,UCCUCCUACAGCUUGCAUAGUCUUUAGUUA,0.00522 ± 0.0021
16,UCCUCCUACAGCUUGGAUAGUAUUUAGUUA,0.0109 ± 0.003
17,UCCUCGAUCAGCUUGCAUAGUAUUUAGUUA,0.0102 ± 0.0027
18,UCCUCCUACAGCUUGCUUUGUAUUUAGUUA,0.00401 ± 0.0023
19,UCCUGGAUCAGCAUGCAUUGUAUUUAGUUA,0.00792 ± 0.0027
20,UCCUGGAACAGCUUGCAAGUAUUUAGUUA,0.00614 ± 0.0021
